CBFb RUNX1 block: inhibitors of human CBF-beta and RUNX1 interaction; Q01196+Q13951; AlphaScreen CBFb-His/RUNX1-biotin binding, biochemical; Potency, µM (top dose mostly 59.8 µM), for inactives: at the highest dose activity, negative = inhibition, hits mostly inhibitors; 230,000 tested, under 10 active; AID 1477; also: % of control where 0% means no effect
Target sequence (Q01196 whole entry, looked up): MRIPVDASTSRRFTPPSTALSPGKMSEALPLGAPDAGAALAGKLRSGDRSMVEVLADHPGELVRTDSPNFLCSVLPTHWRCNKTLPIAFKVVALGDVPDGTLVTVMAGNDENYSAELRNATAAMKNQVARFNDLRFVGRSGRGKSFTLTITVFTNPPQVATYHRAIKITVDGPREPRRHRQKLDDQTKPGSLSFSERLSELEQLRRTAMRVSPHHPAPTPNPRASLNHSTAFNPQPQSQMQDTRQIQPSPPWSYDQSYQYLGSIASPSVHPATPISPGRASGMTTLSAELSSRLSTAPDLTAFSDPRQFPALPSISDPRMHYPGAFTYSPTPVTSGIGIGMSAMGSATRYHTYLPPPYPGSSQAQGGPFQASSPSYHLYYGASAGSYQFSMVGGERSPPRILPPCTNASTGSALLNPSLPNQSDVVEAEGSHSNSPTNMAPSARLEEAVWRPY
Target sequence (Q13951 whole entry, looked up): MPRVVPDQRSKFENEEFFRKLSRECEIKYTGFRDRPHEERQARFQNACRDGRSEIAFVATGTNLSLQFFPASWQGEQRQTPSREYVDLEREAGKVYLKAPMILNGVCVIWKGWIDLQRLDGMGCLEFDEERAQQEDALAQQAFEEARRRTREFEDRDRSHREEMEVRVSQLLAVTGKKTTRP
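Inhibition was taken as any reduction in AlphaScreen signal from the CBF-beta–RUNX1 pair (His and biotin tags, 30 nM each), measured after compound (15 min) and bead (90 min) incubations at room temperature.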
TRHR agonist-1: agonists of human TRH receptor; P34981; TRHR cells, calcium flux fluo-8, FDSS agonist mode; activation, % at 2 µM; 0.18% of 360,000 active; AID 493084; in the data active = activation above about 30%; also: 0% is about no effect
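Read-out: compound-evoked intracellular calcium rise in TRHR cells, fluo-8 dye, kinetic FDSS fluorescence at 1 s/cycle following a 10-cycle baseline. Cells cultured overnight before dye loading (30 min–1.5 h, RT).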
IL2 activator: activators of IL-2 | IL-2 activation reporter assay, cell-based qHTS; stimulated with anti-CD3/CD4/CD28 beads; in transgenic mouse T cells | activation, % (series mostly up to about 46 µM) | 0.065% of 360,000 active; in the data active = activation above about 50%; inconclusive = mostly about 30% to 49%; also: 0% is about no effect
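EGFP and DsRed fluorescence is measured by plate cytometry in unstimulated transgenic mouse T cells exposed to compound for 60 minutes, then stimulated 18 hours at 37 degrees C with anti-CD3/anti-CD4 beads plus anti-CD28.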
MBNL1-CUG inh: blocks human MBNL1 binding to CUG repeat RNA | Q9NR56 | TR-FRET MBNL1-His/biotin-(CUG)12 binding, 665/545 ratio | Potency, µM (doses to about 57.5 µM), inactives show at the highest dose activity change, negative = inhibition, most hits filed as inhibitors | 0.036% of 280,000 active | AID 2675; active = well fitted inhibition curve with a large enough effect in the signal ratio, with a control signal flat, not every such curve was filed as active; inconclusive = small, poorly fitted or top-dose-only effect, or effect the other way, or a change in a side signal; inactive = no such curve, though single readings can be large or run the other way; the % refers to the signal ratio; also: potency is read from the fitted curve at half-maximal effect; % is scaled to controls: 0 for no effect and ±100 for the full control effect
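Compound titration spanned 92 nM–58 uM against the MBNL1-His/biotin-(CUG)12 complex. After 60 min at room temperature with 5 nM streptavidin-XL665 and 0.055 ng/ul terbium anti-His, ratiometric 665/545 nm emission (Ex 340 nm) normalized to controls.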
TRHR enhancer-1: allosteric enhancers of human TRH receptor; P34981; 0.66% of 360,000 active; AID 493056; TRHR cells, fluo-8 calcium fluorescence, EC20 TRH enhancement; enhancement, % at 2 µM; in the data active = enhancement above about 30%; also: 0% is about no effect
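Enhancer read-out: after compound pinning and an initial kinetic agonist-mode read, an EC20 of TRH (10 nM final) was injected and fluo-8 calcium signal (Ex 480/Em 530) followed at 1 s/cycle for 100 cycles in TRHR-expressing cells.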
Epigenetic reg: regulators of epigenetic silencing causing reporter derepression in mouse cells. 0.2% of 280,000 active. Potency, µM (doses to about 53.9 µM), for inactives: at the top dose GFP activation, most hits filed as activators. murine LDR cells, GFP reporter derepression, 30 h; also: potency is read from the fitted curve at half-maximal effect; % of control where 0% means no effect; nearly all actives have a fitted effect of over 60% in size
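In this reporter-derepression format, murine cells bearing a silenced integrated CMV-GFP locus incubate with test compound (30 h, 37 C), then are washed and imaged; fluorescent objects of 20–120 um count as induced cells.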
TRHR enhancer-2: confirmation of human TRH receptor allosteric enhancers; shares compounds with TRHR enhancer-1; TRH receptor cell assay, enhancer confirmation qHTS; activity change, negative = inhibition, % at 46.1 µM; 970 tested, under 10 active; AID 493076;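 also: compound effect scored on response to added TRH at EC20 of 10 nM; 0% is about no effect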
TRHR agonist-2: human TRH receptor agonism confirmation | Potency, µM (highest dose often 46.1 µM), inactives show at the top dose activation, most hits filed as activators | shares compounds with TRHR enhancer-1 | TRHR-expressing cells, agonist activation read-out | 8% of 970 active; also: potency is read from the fitted curve at half-maximal effect; 0% is about no effect; nearly all actives have a fitted effect of over 75% in size
Active calls of the source: *; ? = inconclusive; . = not tested or not shown; ! = a repeat was not active; [ ] = another dose, or the depositor's remark. This is a sample that favours compounds with a hit; in the whole collection about 0.88% have one here. Unless noted, calls follow the shape of the dose curve; as a rule, active = well fitted curve in the direction sought with a large enough effect; inconclusive = small, poorly fitted or top-dose-only effect, or another doubt; inactive = no such curve, though single readings can be large; an effect the other way counts as inactive or inconclusive.

SMILES	CBFb RUNX1 block	TRHR agonist-1	IL2 activator	MBNL1-CUG inh	TRHR enhancer-1	Epigenetic reg	TRHR enhancer-2	TRHR agonist-2
Cc1ccc(NCc2ccc(O)c3ncccc23)cc1	-1.9%	-0.5	0.0	8.3%	45.9*	-1.1%	3.8	1.2%
O=C(/C=C/c1ccccc1)NC(N1CCOCC1)C(Cl)(Cl)Cl (stereo unspecified)	1.8%	0.2	-3.9	-4.3%	45.4*	1.1%	-6.5	6.3%
CS(=O)(=O)c1ccc(Cl)c(NC(=O)COC(=O)c2c(Cl)cccc2Cl)c1	-3.0%	-1.9	-0.5	1.2%	41.2*	-0.8%[10.1 µM]	2.2	1.6%
Nc1nonc1/C(=N/O)N1CCN(CCO)CC1	7.3%	1.0	-0.1	-7.3%	88.0*	-2.9%	-0.9	-0.4%
CCOC(=O)CNC(=O)N1CCCN(S(=O)(=O)c2ccc3c(ccn3CC)c2)CC1	.	0.0	.	.	-0.5	-1.7%	.	.
CCOc1cc(C#N)c(-n2nnc3c(sc4nc(C)cc(C)c43)c2=O)cc1OCC	.	13.9	.	.	-0.1	-1.1%	.	.
CN1/C(=C\C(=S)NC(=O)c2ccc([N+](=O)[O-])cc2)C(C)(C)c2ccccc21	-6.1%	-0.8	-0.2	12.7%	47.6*	3.0%	-3.9	1.6%
Cc1cccc(N(C(=O)c2snc(C(N)=O)c2N)C(C(=O)NC2CCCC2)c2ccncc2)c1 (stereo unspecified)	.	0.0	-1.1	2.9%	42.4*	.	-1.2	-0.5%
COc1ccc(S(=O)(=O)N2CCC(C(=O)Nc3ccccc3)CC2)cc1OC	.	-0.7	.	.	-0.4	-0.3%	.	.
CS(=O)(=O)c1cccc(-c2csc(N3CCC(C(N)=O)CC3)n2)c1	.	-0.1	-0.1	.	47.6*!	.	4.0	7.0%
N#Cc1c(N)nc(SCC(=O)OCc2ccccc2)c(C#N)c1-c1ccco1	1.0%	0.2	2.2	10.5%	65.2*	0.0%	-8.3	4.0%
COc1ccccc1C/C(N)=N/OC(=O)c1cccs1	0.1%	-0.1	-0.4	-2.5%	47.5*	1.3%[10.1 µM]	-2.2	-0.8%
COC(=O)c1ccccc1NC(=O)Cn1nc(C(F)(F)F)c2c1CCCC2	.	-0.2	.	.	56.7*	-1.0%	-11.6	3.5%
CCCNc1ncnc2c1c(-c1ccccc1)cn2-c1ccccc1	.	-0.2	.	.	-3.8	0.6%	.	.
COc1ccc(CCNC(=O)CSc2nc(C)nc3c2c(=O)n(C)c(=O)n3C)cc1OC	-0.1%	0.2	1.8	-8.2%	45.3*	0.0%	-2.9	1.0%
CCC(=O)N1CCc2cc(Br)cc(S(=O)(=O)CCC(=O)N(CC)Cc3ccccc3)c21	.	-0.5	.	.	0.6	-1.1%	.	.
CC(C)=CC[C@@H](O)C1=CC(=O)c2c(O)ccc(O)c2C1=O	.	.	.	.	.	1.1%	.	.
CC1CCN(c2csc3ccc(F)cc3c2=O)CC1	.	0.4	.	.	8.5	-1.7%	.	.
COc1cc(C2c3c(oc4ccc(F)cc4c3=O)C(=O)N2Cc2ccc3c(c2)OCO3)ccc1O (stereo unspecified)	.	-0.3	.	.	0.3	1.9%	.	.
O=C(Nc1ccccn1)N1CCOCC1	0.4%	0.3	-2.9	-0.5%	47.9*	-2.0%	-1.8	-0.6%
CN(C)C(=O)c1ccc(NS(=O)(=O)c2ccc3c(c2)OCCO3)cc1	.	0.2	-1.0	-2.3%	65.6*	.	-0.8	-0.3%
CC(C)CC1=NN2C(=N)/C(=C\c3coc4ccccc4c3=O)C(=O)N=C2S1	-19.0%	25.5	2.4	18.9%	13.6	-4.5%	-0.4	2.59µM*
CCCNC(=O)C(=O)NCC1CCCN1CC (stereo unspecified)	4.8%	0.4	-0.1	-0.1%	27.1	-1.1%	.	.
O=C(Nc1ccc(F)cc1)[C@H](Cc1ccccc1)N1Cc2ccccc2C1=O	.	0.2	.	.	5.4	-0.3%	.	.
COC(=O)C(C(=O)OC)C(C(=O)OC)C(C(=O)OC)C(=O)OC	-1.4%	0.3	-1.3	5.1%	-1.1	0.0%	.	.
SMILES	CBFb RUNX1 block	TRHR agonist-1	IL2 activator	MBNL1-CUG inh	TRHR enhancer-1	Epigenetic reg	TRHR enhancer-2	TRHR agonist-2
COc1ccccc1Nc1nc2c(C)cccc2cc1C#N	14.6%	1.5	1.3	-5.5%	-2.0	?	.	.
Cc1c(NC(=O)Cn2nc(C(=O)O)c3ccccc3c2=O)c(=O)n(-c2ccccc2)n1C	7.9%	0.2	-0.2	9.8%	46.1*	0.0%	-3.1	-0.8%
Cc1ccc([N+](=O)[O-])cc1-c1ccc(/C=C(\C#N)c2[nH]nc(N)c2C#N)o1	27.3%	-0.1	-3.6	.	-4.5	0.0%	.	.
COc1ccc(NC(=O)c2ccc3nc(C)sc3c2)cc1	.	0.5	-4.4	4.8%	57.5*	.	0.5	1.5%
C=CCN(C(=O)CSc1nc2[nH]ncc2c(=O)n1-c1ccccc1OC)c1ccccc1	8.1%	31.5*	-1.4	0.2%	-5.4	-2.0%	-3.2	2.5%
Cc1cc(C)n(C(=O)CNC(=O)c2cccc(Cl)c2)n1	.	0.8	-0.3	2.3%	-2.1	.	.	.
COc1ccccc1NC(=O)C1CCCN(S(=O)(=O)c2ccc3[nH]c(=O)ccc3c2)C1 (stereo unspecified)	.	0.2	-2.8	2.3%	-2.1	.	.	.
O=C1CC(c2cccs2)Sc2nc3ccccc3n21 (stereo unspecified)	3.2%	-0.9	-3.7	6.7%	-12.2	-0.9%	.	.
CC(=O)c1nnn(-c2nc(N3CCCC3)nc(N(c3ccccc3)c3ccccc3)n2)c1C	10.0%	0.7	-1.7	-1.6%	44.7*	0.0%	-3.2	4.4%
O=C(NCc1ccccc1)C1CCN(S(=O)(=O)Cc2ccccc2)CC1	.	-0.8	.	.	5.2	-0.3%	.	.
CC(C(=O)N1CC2(C)CC1CC(C)(C)C2)N1C(=O)c2ccccc2C1=O (stereo unspecified)	3.1%	0.0	2.0	-0.2%	45.8*	0.0%	-11.8	1.3%
CCc1ccccc1NC(=O)NC1CCCCC1	0.5%	0.1	-0.5	3.0%	48.3*	-5.8%	-3.0	-0.5%
CC1CCCN(C(=O)Cn2c(=O)n(CC3CCC(C(=O)NC(C)C)CC3)c(=O)c3sccc32)C1 (stereo unspecified)	.	-0.5	.	.	11.2	0.0%	.	.
Cc1ccc(C)c(NC(=O)Nc2cc3c(cc2N2CCCCC2)n(C)c(=O)n3C)c1	.	0.6	.	.	-8.9	1.2%	.	.
